From PubChem BioAssay
VDR inhibitor – vitamin D3 receptor (human) inhibition; P11473; VDR-SRC2-3 peptide fluorescence polarization, 2 h; Potency, µM, for the others: max response, negative = inhibition, actives largely listed as inhibitors; 0.93% of 400,000 active; note: % is set by controls: 0 for no effect and ±100 for the full control effect
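VDR–SRC2-3 interaction, FP format. Cmpds 23 nl via pintool, brief spin, 2 h ambient incubation.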
TSG101-PTAP inh – blocks PTAP/TSG101 interaction to inhibit HIV-1 budding. Potency, µM (top dose mostly 115 µM), for the others: top-dose activity change, negative = inhibition, hits mostly inhibitors. Q99816. 340,000 tested, under 10 active. Fluorescence polarization, FITC-PTAP peptide / Tsg101 binding; active = well fitted inhibition curve with a large enough effect in the main read-out, with a control signal flat, not every such curve was filed as active; inconclusive = small, poorly fitted or top-dose-only effect, or effect the other way, or a change in a side signal; inactive = no such curve, though single readings can be large or run the other way; note: % of control where 0% means no effect
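Compounds were pin-transferred onto Tsg101 binding domain (10 uM final) in HEPES pH 7.5 buffer, then FITC-PTAP peptide was added at 50 nM final. After 20 min at RT, polarization reported peptide displacement across a qHTS concentration series.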
KAT2A inh – GCN5L2 (KAT2A) acetyltransferase inhibition; Q92830; GCN5L2 HAT assay, ThioGlo1 CoA-SH fluorescence; Potency, µM (highest dose often 58.9 µM), without a hit: at the top dose activity change, negative = inhibition, hits mostly inhibitors; 0.21% of 390,000 active; note: % is set by controls: 0 for no effect and ±100 for the full control effect
Target sequence (Q92830 whole entry, looked up): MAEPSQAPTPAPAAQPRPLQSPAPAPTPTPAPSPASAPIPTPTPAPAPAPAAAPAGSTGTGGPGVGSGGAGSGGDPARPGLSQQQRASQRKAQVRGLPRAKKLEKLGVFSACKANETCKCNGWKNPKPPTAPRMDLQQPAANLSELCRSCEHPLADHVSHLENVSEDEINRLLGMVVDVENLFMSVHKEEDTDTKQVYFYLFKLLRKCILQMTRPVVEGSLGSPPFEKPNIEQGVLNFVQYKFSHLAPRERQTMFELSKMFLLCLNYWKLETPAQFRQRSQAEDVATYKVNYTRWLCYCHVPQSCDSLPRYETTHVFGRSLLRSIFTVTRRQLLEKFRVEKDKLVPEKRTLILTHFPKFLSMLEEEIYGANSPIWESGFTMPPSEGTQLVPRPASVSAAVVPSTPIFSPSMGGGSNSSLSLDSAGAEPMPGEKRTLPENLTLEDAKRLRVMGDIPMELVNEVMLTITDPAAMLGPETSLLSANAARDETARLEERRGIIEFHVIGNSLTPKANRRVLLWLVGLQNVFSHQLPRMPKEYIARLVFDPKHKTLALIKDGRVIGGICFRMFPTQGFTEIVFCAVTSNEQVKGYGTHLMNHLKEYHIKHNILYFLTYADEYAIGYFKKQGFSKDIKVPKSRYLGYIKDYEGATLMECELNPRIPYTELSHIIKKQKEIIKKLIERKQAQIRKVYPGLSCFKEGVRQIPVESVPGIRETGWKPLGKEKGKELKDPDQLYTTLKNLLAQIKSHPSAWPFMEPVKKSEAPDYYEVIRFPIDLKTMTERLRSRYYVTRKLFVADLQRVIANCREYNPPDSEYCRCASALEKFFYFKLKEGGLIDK
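Free CoA generated was detected with ThioGlo1 (50uM) fluorescence at Ex340nm/Em540nm, read immediately and after 20 min at room temperature. Enzyme, 20 nM in HEPES pH 7.5 buffer, saw compounds 15 min before adding 75uM H3(1-25) peptide and 70uM acetyl-CoA.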
USP1 inh – inhibitors of human USP1/UAF1 deubiquitinase | O94782 | recombinant USP1/UAF1, Ub-Rhodamine cleavage fluorescence | Potency, µM (doses to about 57.1 µM), for inactives: at the highest dose activity change, negative = inhibition, actives largely listed as inhibitors | 0.23% of 390,000 active; note: % is set by controls: 0 for no effect and ±100 for the full control effect; nearly all actives have a fitted effect of over 60% in size
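Step one: compound is pinned into 1nM USP1/UAF1 in HEPES pH 7.8 buffer with TCEP. Step two: 15 min room-temperature incubation. Step three: Ub-Rho (150nM final) starts cleavage, tracked by fluorescence over six one-minute reads.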
PLK1 PBD block – inhibitors of human PLK1 polo-box domain binding; 2.8% of 360,000 active; Plk1 PBD binding of FITC phosphopeptide, fluorescence polarization; P53350; Potency, µM, for inactives: max response, negative = inhibition, actives largely listed as inhibitors; note: series mostly up to about 57 µM; % is set by controls: 0 for no effect and ±100 for the full control effect; nearly all actives have a fitted effect of over 65% in size
Numbers without * were called inactive; ? = inconclusive; . = no result shown; [ ] = dose if it differs, or a comment. Hits are enriched below; roughly 3% of the tested compounds scored in any of these assays. Unless noted, calls come from the whole dose curve; as a rule, active = well fitted curve in the direction sought with a large enough effect; inconclusive = small, poorly fitted or top-dose-only effect, or another doubt; inactive = no such curve, though single readings can be large; an effect the other way counts as inactive or inconclusive. Potency is the fitted concentration of half-maximal effect.

SMILES	VDR inhibitor	TSG101-PTAP inh	KAT2A inh	USP1 inh	PLK1 PBD block
Cc1oc2c(c1C(=O)NCc1cccc(Br)c1)C1=NCCN1C=N2	12%	.	13%	-11%	.
CCOC(=O)c1c(NC(=S)NNS(=O)(=O)c2ccc(Br)cc2)sc2c1CCCCC2	?	-2%	?	-7%	27µM*
O=C(CCS(=O)(=O)c1ccc(Cl)cc1)Nc1nnc(-c2ccco2)o1	-8%	1%	-12%	-3%	1%
CC(C)=CC(=O)Oc1ccc(C(=O)N(C)c2ccccc2I)cc1	-22%	.	.	.	.
c1csc(CNc2ccnc(-c3ccoc3)n2)c1	22µM*	.	-13%	.	.
O=C(CN(CC(=O)N1CCOCC1)S(=O)(=O)c1ccc(Br)s1)N1CCOCC1	-22%	-1%	.	-8%	24µM*
COc1ccccc1CCCNC(=O)C1CCC(=O)N(CCc2cccc(F)c2)C1 (stereo unspecified)	-13%	0%	-3%	-8%	0%
COc1ccccc1-c1nnc(SCC(=O)NC2CCCCC2)o1	?	-2%	-8%	-2%	27µM*
CN(C)CCC(=O)c1ccc(Cl)cc1	-24%	0%	5%	0%	4.2µM*
CCn1nc(C(=O)OCC(=O)c2ccc3c(c2)OCCO3)c2ccccc2c1=O	?	-6%	-3%	-15%	21µM*
COc1ccc(C(=O)NCC(c2cccs2)S(=O)(=O)c2ccc(F)c(C)c2)cc1 (stereo unspecified)	11%	.	-7%	-26%	.
COc1cc(OC)cc(C(=O)NCCc2csc(-c3ccc(C(F)(F)F)cc3)n2)c1	-10%	.	-22%	-24%	.
O=C(Cn1sc2ccccc2c1=O)Nc1ccc(F)cc1	.	.	.	-2%	3µM*
O=S(=O)(NCCc1nnc2ccc(SCc3c(F)cccc3Cl)nn12)c1ccccc1	-2%	.	-3%	?	.
CN(C)S(=O)(=O)c1ccc(C(=O)Oc2cc(=O)[nH]c3ccccc23)cc1	-13%	-2%	-5%	-10%	8.4µM*
COn1c(=O)c(-c2cccs2)[n+]([O-])c2ccccc21	0%	-10%	-8%	-5%	2.1µM*
COc1ccc(OC)c(NC(=O)Cn2ccc3ccccc3c2=O)c1	-10%	.	-1%	-23%	.
COc1cc(CC(=O)NC(c2ccccc2)c2ccccc2)cc(OC)c1OC	?	-1%	-4%	-13%	21µM*
CCCCNC(=O)C1(NC(=O)Nc2ccc(C)cc2)CCCCC1	?	2%	1%	-5%	7.5µM*
Cc1csc(NC(=O)Cn2nc(C)c([N+](=O)[O-])c2C)n1	24%	-3%	-2%	-12%	-10%
COc1ccc([C@]23Cc4cc(OC)c(OC)cc4C(O2)c2c(cc(C)n(Cc4ccccc4)c2=O)O3)cc1	.	.	-27%[12.7 µM]	.	.
CC(=O)N/N=C/c1cc(C(C)(C)C)cc(/C=N/NC(C)=O)c1O	10%	-14%	0%	-20%	21µM*
CC(=O)N1CCc2cc(C(=O)CN3CCN(c4ccccn4)CC3)ccc21	-18%	0%	2%	-27%	-2%
CCOC(=O)c1c(NC(=O)CC)sc(C(=O)NC2CCCC2)c1C	6%	1%	-1%	-3%	-12%
O=C(O)c1cccc(-c2ccc(/C=C3/SC(=Nc4ccccc4)N(Cc4cccnc4)C3=O)o2)c1	-13%	-11%	-9%	-7%	24µM*
SMILES	VDR inhibitor	TSG101-PTAP inh	KAT2A inh	USP1 inh	PLK1 PBD block
CSc1cccc(Nc2cc(C(=O)NCCCN(C)c3ccccc3)c3ccccc3n2)c1	16%	.	-2%	-3%	.
Cc1ccc2nc(N3C(=O)C(O)=C(C(=O)c4ccco4)C3c3cccs3)sc2c1 (stereo unspecified)	?	-8%	?	6%	27µM*
O=C(O)c1cccc2c(-c3ccccc3)c(-c3ccccc3)[nH]c12	-19%	-14%	0%	-17%	24µM*
Cc1cc(CN2CCN(CC(=O)Nc3cc(C(F)(F)F)ccc3-n3cncn3)CC2)no1	-18%	-5%	3%	-7%	2%
COc1cc(C(=S)N2CCCC2)ccc1O	?	-4%	-3%	-12%	27µM*
CC(C)CC(=O)N1CCN(c2ccc([N+](=O)[O-])c(NCc3ccccc3)c2)CC1	-21%	-4%	.	-21%	21µM*
CN(C)C(=O)c1ccc(NC(=O)c2ccc(-c3ccc(Cl)cc3)o2)cc1	-15%	-7%	-10%	-14%	-4%
Cc1ccc(S(=O)(=O)N2C(=O)C(c3ccccc3)SC2=Nc2ccccc2)cc1 (stereo unspecified)	?	-1%	-4%	-16%	9.5µM*
CCOc1ncccc1C(=O)N1CCN(c2cc(Cl)ccc2C)CC1	17%	1%	-8%	?	21µM*
COc1cccc(Cn2c(=O)c(-c3ccc(Cl)cc3)nc3cnc(N4CCOCC4)nc32)c1	0%	.	-9%	.	.
O=C(OCn1ncc(Br)c(Br)c1=O)c1ccc(F)cc1	25µM*	-15%	-4%	?	9.5µM*
CN(C)C(=O)c1cc(C(=O)c2ccc(F)cc2C(F)(F)F)c[nH]1	-4%	-5%	-10%	-19%	-6%
COCCNC(=O)C1CCCN(C(=O)c2ccc(F)c(C)c2)CC1 (stereo unspecified)	.	.	.	.	-1%
CNc1n[nH]c(=S)s1	?	0%	?	-18%	-23%
CC(=O)NC12CC3CC(C1)CC(C(=O)Nc1c(C)n(C)n(-c4ccccc4)c1=O)(C3)C2	-4%	.	0%	-16%	1%
O=C(O)c1ccc(N/N=C/c2ccc(-c3cc(Cl)ccc3Cl)o2)cc1	?	-3%	-7%	-14%	21µM*
Cc1nc2ccccc2nc1OCC(=O)NCc1ccc2c(c1)OCO2	-11%	-5%	-5%	-9%	2.7µM*
O=C(Nc1sc2c(c1C(=O)Nc1cccc(Cl)c1)CCCC2)c1cccs1	25µM*	.	?	-3%	.
Cc1ccc(S(=O)(=O)N2[C@@H](c3ccc(Br)cc3)C(C(=O)O)=CC[C@H]2c2ccc(C(C)C)cc2)cc1	?	-8%	?	-9%	30µM*
CN(Cc1ccc(Cl)c(Cl)c1)C(C(=O)NCc1ccccc1)c1ccc(C(F)(F)F)cc1 (stereo unspecified)	.	.	.	.	0%
CCCCOc1ccc(C(=O)Nc2onc3c2CCCC3)cc1	23%	.	-16%	?	.
Cc1cc(/C=C2/NC(=O)NC2=O)c(C)n1-c1ccc(N2CCOCC2)cc1	-15%	-2%	-14%	-2%	-20%
O=C(O)COc1ccccc1/C=C1\SC(=S)N(NC(=O)c2ccccc2O)C1=O	-23%	4%	-10%	?	-24%
O=C1Nc2ccccc2/C1=C/c1cccnc1	?	-6%	-4%	-6%	27µM*
Cn1c(=O)n(C/C=C/c2ccccc2)c(=O)c2c1nc1n2CCN1c1ccc(F)cc1	13%	.	-5%	-10%	.
